# Reference: PubChem BioAssay AID488969 (Vanderbilt High Throughput Screening Facility, 2010)
# In all, about 110,000 compounds were measured (“z-score”: median about -0.1, highest 2% from about 2 on). The entries come from a sample that favours the highest values as a whole. Calls of active or inactive are those of the source.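 The calls were made as follows: active = z-score in the third read window above 3 or below -3; inactive = the rest.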
# Molecular target: Metabotropic glutamate receptor 8 (Rattus norvegicus) (UniProt P70579)
# Assay: rat mGluR8 modulators via GIRK flux, primary screen, cell-based, thallium flux, HTS (AID 488969)
# Settings: HEK293 rat mGluR8, GIRK (G protein-gated inwardly rectifying potassium channel) thallium flux, FluoZin2; at 10 µM; stronger effect = higher value; submaximal glutamate (EC20) added with thallium
# Sequence of Metabotropic glutamate receptor 8 (Rattus norvegicus) (P70579 whole entry, looked up): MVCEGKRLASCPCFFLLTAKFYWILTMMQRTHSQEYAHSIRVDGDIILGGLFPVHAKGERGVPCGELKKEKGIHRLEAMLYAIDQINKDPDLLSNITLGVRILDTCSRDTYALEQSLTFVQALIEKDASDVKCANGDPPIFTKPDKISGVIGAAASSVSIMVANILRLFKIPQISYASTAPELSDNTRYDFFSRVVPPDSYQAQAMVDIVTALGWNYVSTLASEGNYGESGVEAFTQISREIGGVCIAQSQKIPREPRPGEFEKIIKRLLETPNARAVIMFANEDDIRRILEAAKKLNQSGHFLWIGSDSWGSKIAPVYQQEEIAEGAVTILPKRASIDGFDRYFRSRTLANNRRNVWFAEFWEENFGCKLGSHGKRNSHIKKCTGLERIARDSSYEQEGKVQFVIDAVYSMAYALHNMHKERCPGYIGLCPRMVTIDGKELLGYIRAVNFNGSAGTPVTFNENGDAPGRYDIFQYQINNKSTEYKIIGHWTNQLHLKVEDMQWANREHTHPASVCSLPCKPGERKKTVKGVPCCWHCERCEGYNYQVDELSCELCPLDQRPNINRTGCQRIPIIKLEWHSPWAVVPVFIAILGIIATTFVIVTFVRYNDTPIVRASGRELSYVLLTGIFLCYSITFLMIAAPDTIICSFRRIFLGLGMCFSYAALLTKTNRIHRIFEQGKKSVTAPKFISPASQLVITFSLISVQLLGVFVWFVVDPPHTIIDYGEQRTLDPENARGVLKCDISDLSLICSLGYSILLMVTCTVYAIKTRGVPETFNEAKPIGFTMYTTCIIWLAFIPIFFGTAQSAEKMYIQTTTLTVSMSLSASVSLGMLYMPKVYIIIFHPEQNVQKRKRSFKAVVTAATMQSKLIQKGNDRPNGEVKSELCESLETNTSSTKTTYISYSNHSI
row,SMILES,z-score
1,COC(=O)CSc1n[nH]c(-c2cccnc2)n1,2.21
2,CCN(/C=N/c1sc2c(c1C#N)CCCCC2)CC,-0.292
3,CN(C)c1ccc(/C=C/C(=O)c2ccccc2)cc1[N+](=O)[O-],-0.207
4,O=C(Cn1c(CC(=O)N2CCOCC2)nc2ccccc21)Nc1ccc2c(c1)OC(F)(F)O2,1.15
5,CCCCC1(O)CC(C(F)(F)F)=NN1C(=O)COc1ccccc1 (stereo not drawn),0.45
6,O=C(O)c1ccc(-c2nc(-c3ccccc3)c(-c3ccccc3)[nH]2)cc1,-1.56
7,S=C(Nc1ccc(Cl)cc1)N1CCCCC1,-0.262
8,CCCNC(=O)Cc1ccsc1,0.11
9,CC(C)(C)NC(=O)C(=O)NNC(=O)c1ccccc1,1.57
10,COc1ccccc1C(=O)N/C(=C\c1ccc2c(c1)OCO2)C(=O)NCCc1nc2ccccc2[nH]1,-1.09
11,Cc1cccc(NC(=O)CSc2nc(N)cc(N)n2)c1,-0.298
12,Cn1cccc1CNC1CCCC1,-1.43
13,Cc1noc(/C=C/N(C)C)c1S(=O)(=O)N1CCCC(C(=O)NC2CCCCC2)C1 (stereo not drawn),-0.19
14,CC(=O)c1cn(CC(=O)NCc2ccco2)c2ccccc12,-0.774
15,COc1ccc(NC(=O)Nc2cc(C)ccc2F)cc1,0.0419
16,COc1ccc(S(=O)(=O)N2CCN(C(=O)c3ccco3)CC2)cc1OC,-0.51
17,CCOC(=O)c1ccc(CNCc2ccccc2)cc1,-0.07
18,CCCNC(=O)CS(=O)(=O)Cc1nc(-c2cccc(OC)c2)oc1C,0.16
19,COc1ccccc1OCCNc1nc2c(c(=O)n(C)c(=O)n2C)n1C,1.41
20,Cc1ccccc1C(=O)N/N=C/c1ccc([N+](=O)[O-])s1,2.95
21,CCCS(=O)(=O)N1CCC(C(=O)NCc2ccco2)CC1,0.18
22,CCCCN1C2=C(C(=O)CCC2)C(c2ccc(Cl)c(Cl)c2)C2=C1c1ccccc1C2=O (stereo not drawn),-0.878
23,COc1ccc(C2C(C(N)=O)=C(C)Nc3nc(-c4cccc(Cl)c4)nn32)cc1OC (stereo not drawn),4.01 (active)
24,Cc1ccc(NC(=O)c2cc(-c3ccccc3)nn2-c2ccccc2)c(Br)c1,0.496
25,CCOC(=O)Cn1c(=O)oc2cc(S(=O)(=O)Nc3ccc(N(CC)CC)cc3C)ccc21,2.74
26,CCOC(=O)C1=C(CC)Nc2ccccc2N=C1NC(=O)c1cc(S(=O)(=O)N(C)C)ccc1Cl,0.243
27,COC(=O)c1cc(O)c(OCc2ccccc2)c(O)c1,-0.276
28,CCCc1nc2ccccc2c(=O)n1/N=C/c1c(C)[nH]n(-c2ccc(C)cc2)c1=O,1.38
